# Measurements reported in the supplement of paper PMC11624193, “Coupling cellular drug-target engagement to downstream pharmacology with CeTEAM” (Nature Communications, 2024).
# A number with no mark means an inactive call.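 Rule for the calls: active = log2 fold change beyond 2 SD from the library mean after excluding viability outliers; inactive = within 2 SD.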
# Molecular target: PARP1 L713F-nLuc biosensor (HCT116) (UniProt P09874)
# Assay: PARP1 L713F-nLuc/akaLuc ratio relative to DMSO control (biosensor stabilization) (fold change); higher = more PARP1 biosensor stabilization (target engagement / stabilizer), active = hit call of the paper
# Conditions: stock concentration (mM; final µM = stock mM x 1): 2; 24 h
# Chain of PARP1 L713F-nLuc biosensor (HCT116) (P09874 whole entry L713F, looked up): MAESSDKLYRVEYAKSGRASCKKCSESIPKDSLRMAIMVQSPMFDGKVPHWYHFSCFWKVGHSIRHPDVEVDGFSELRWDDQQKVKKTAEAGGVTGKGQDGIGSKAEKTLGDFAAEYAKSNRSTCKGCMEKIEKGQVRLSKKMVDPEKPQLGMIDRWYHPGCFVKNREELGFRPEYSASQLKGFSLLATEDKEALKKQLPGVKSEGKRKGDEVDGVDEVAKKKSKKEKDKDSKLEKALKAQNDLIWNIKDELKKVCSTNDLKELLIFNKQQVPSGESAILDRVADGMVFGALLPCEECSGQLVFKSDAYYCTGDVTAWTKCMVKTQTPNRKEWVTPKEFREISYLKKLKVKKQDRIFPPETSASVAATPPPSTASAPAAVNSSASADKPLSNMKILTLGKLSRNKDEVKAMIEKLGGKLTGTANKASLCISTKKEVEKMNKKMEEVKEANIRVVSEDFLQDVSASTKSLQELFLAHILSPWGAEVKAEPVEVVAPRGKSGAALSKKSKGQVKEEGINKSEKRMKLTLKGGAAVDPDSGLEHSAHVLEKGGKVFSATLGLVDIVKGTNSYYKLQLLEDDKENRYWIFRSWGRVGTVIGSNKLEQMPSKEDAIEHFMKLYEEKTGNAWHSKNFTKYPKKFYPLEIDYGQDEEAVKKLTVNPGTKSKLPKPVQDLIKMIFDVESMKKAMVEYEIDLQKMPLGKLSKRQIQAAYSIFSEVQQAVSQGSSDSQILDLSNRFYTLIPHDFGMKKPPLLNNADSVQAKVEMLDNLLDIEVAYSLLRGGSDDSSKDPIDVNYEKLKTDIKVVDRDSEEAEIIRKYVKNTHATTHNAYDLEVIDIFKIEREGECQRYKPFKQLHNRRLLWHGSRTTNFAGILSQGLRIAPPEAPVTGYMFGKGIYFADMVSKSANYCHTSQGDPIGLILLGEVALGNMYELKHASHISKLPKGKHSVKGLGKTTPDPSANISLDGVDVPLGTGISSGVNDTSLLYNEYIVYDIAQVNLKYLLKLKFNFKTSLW
row,SMILES,PARP1 L713F-nLuc/akaLuc ratio
1,Cn1cc(-c2ccc(F)c(C(F)(F)F)c2)nc1C1CCN(c2ncnc3[nH]ncc23)CC1,0.945
2,Cc1cc(C)c(CNC(=O)c2cc(-c3ccc(CN4CCOCC4)cc3)cc3c2cnn3C2CCCC2)c(=O)[nH]1,1.45
3,Cc1nn(C)c(COc2ccc(N3CCN(S(=O)(=O)N(C)C)CC3)cc2)c1-c1cccc2c(CCCOc3cccc4ccccc34)c(C(=O)O)n(CCN3CCOCC3)c12,1.04
4,CC(C)Cn1cnc2c(N)nc3ccccc3c21 [Imiquimod],1.02
5,COc1cc2/c(=N/c3ccc(Br)cc3F)nc[nH]c2cc1OCC1CCN(C)CC1 [Vandetanib (ZD6474)],0.748

# Same assay, conditions: stock concentration (mM; final µM = stock mM x 1): 10; 24 h
row,SMILES,PARP1 L713F-nLuc/akaLuc ratio
1,CC(=O)Nc1ccc(NC(=S)NC(=O)c2ccc(C(C)(C)C)cc2)cc1 [Tenovin-1],0.509
2,CC[C@H](C)[C@H](NC(=O)[C@H](CCCCN)NC(=O)[C@H](CC(C)C)NC(=O)[C@@H]1CCCN1C(=O)[C@H](CCC(=O)O)NC(=O)[C@H](Cc1ccc(O)cc1)NC(=O)[C@@H](NC(=O)[C@H](CO)NC(=O)CNC(=O)[C@H](CO)NC(=O)[C@H](CCCN=C(N)N)NC(=O)[C@H](CCCCN)NC(=O)[C@@H](NC(=O)[C@@H](N)CCCN=C(N)N)[C@@H](C)O)C(C)C)C(=O)O [Malantide],1.76
3,CN1CCN(c2ccc3nc(-c4c(N)c5c(F)cccc5[nH]c4=O)[nH]c3c2)CC1 [Dovitinib (TKI258) Lactate],0.754
4,CS(=O)(=O)c1ccc(-c2cnc(NCc3ccco3)n3cnnc23)cc1,0.722
5,CO[C@@H](C(=O)N1Cc2[nH]nc(NC(=O)c3ccc(N4CCN(C)CC4)cc3)c2C1)c1ccccc1 [Danusertib],0.752
6,Cn1ncc(NC(=O)c2nc(-c3c(F)cccc3F)sc2N)c1N1CC[C@@H](N)[C@H](F)CC1,0.793
7,COc1ccc(-n2c(SCCCN3C(=O)c4cccc5cccc(c45)C3=O)nnc2-c2ccncc2)cc1,0.933
8,CNc1nc(NC2CCN(Cc3ccc4c(cc(C#N)n4CC45CC(NC=O)(C4)C5)c3C)CC2)c2cc(CC(F)(F)F)sc2n1,1.38
9,COc1ccc(C2CC(c3ccccc3)=NN2c2ccc(S(N)(=O)=O)cc2)cc1 (stereo not drawn),1.29
10,CC1(C)Oc2cc(N3CCN(C(=O)OCc4ccccc4)CC3)c([N+](=O)[O-])cc2-c2c1cnn2-c1ccc(C(=O)O)cc1 [Lin28-let-7a antagonist 1],0.959
11,CCS(=O)(=O)N1CCC([C@@H](C)n2c(C)c(C(=O)NCc3c(OC)cc(C)[nH]c3=O)c3ccccc32)CC1,1.51
12,Cc1ccc(-n2nc(C(C)(C)C)cc2NC(=O)Nc2ccc(OCCN3CCOCC3)c3ccccc23)cc1 [Doramapimod (BIRB 796)],0.671
13,CCCCCCCCCCCCC/C=C/[C@@H](O)[C@@H](N)CO [D-erythro-Sphingosine],1.21
14,O=C(c1ccc(/C=C/c2n[nH]c3ccccc23)cc1)N1CCNCC1,1.3
15,Cc1cc(C(C)Nc2ccccc2)c2nc(N3CCOCC3)cc(=O)n2c1 (stereo not drawn),0.773
16,Cc1cc(C)c(CNC(=O)c2cc(-c3ccc(CN4CCOCC4)cc3)cc3c2cnn3C2CCCC2)c(=O)[nH]1,1.16
17,O=C(Nc1ccc(O)c(C(=O)O)c1)c1cccc(NC(=O)c2ccco2)c1,1.19
18,N#CCNC(=O)c1ccc(-c2ccnc(Nc3ccc(N4CCOCC4)cc3)n2)cc1 [Momelotinib],0.661
19,CC(C)(C)C[C@@H]1N[C@@H](C(=O)N[C@H]2CC[C@H](O)CC2)[C@H](c2cccc(Cl)c2F)[C@]12C(=O)Nc1cc(Cl)ccc12,0.287 (active)
20,CCC(CC)(NC(=O)C(C)C)C(=O)N[C@@H](CCCN=C(N)N)C(=O)NC1(C(=O)NC(c2ccc(F)cc2)c2ccc(F)cc2)CCCC1,0.991
21,CN1CCc2c(c3ccccc3n2Cc2ccc(C(=O)NO)cc2)C1 [Tubastatin A],1.26
22,CNCc1ccc(-c2[nH]c3cc(F)cc4c3c2CCNC4=O)cc1 [Rucaparib (Camsylate)],6.55 (active)
23,O=C(O)CCNc1cc(N2CCc3ccccc3CC2)nc(-c2cccnc2)n1,1.22
